About 14,000 (4.5%) of roughly 310,000 compounds showed an effect of 50% or more. Effects have a minus sign here. The list comes from a sample in which strong results are over-represented; it also holds similar structures and randomly drawn compounds.
Molecular target: human ether-à-go-go-related gene (hERG) potassium channel (human, UniProt Q12809)
Assay: primary screen, population patch clamp on CHO cells stably expressing hERG; higher = less effect of the substance
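Further: peak tail current of the secondary pulse compared with the same well before compound.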

Sequence of human ether-à-go-go-related gene (hERG) potassium channel (Q12809 whole entry, looked up): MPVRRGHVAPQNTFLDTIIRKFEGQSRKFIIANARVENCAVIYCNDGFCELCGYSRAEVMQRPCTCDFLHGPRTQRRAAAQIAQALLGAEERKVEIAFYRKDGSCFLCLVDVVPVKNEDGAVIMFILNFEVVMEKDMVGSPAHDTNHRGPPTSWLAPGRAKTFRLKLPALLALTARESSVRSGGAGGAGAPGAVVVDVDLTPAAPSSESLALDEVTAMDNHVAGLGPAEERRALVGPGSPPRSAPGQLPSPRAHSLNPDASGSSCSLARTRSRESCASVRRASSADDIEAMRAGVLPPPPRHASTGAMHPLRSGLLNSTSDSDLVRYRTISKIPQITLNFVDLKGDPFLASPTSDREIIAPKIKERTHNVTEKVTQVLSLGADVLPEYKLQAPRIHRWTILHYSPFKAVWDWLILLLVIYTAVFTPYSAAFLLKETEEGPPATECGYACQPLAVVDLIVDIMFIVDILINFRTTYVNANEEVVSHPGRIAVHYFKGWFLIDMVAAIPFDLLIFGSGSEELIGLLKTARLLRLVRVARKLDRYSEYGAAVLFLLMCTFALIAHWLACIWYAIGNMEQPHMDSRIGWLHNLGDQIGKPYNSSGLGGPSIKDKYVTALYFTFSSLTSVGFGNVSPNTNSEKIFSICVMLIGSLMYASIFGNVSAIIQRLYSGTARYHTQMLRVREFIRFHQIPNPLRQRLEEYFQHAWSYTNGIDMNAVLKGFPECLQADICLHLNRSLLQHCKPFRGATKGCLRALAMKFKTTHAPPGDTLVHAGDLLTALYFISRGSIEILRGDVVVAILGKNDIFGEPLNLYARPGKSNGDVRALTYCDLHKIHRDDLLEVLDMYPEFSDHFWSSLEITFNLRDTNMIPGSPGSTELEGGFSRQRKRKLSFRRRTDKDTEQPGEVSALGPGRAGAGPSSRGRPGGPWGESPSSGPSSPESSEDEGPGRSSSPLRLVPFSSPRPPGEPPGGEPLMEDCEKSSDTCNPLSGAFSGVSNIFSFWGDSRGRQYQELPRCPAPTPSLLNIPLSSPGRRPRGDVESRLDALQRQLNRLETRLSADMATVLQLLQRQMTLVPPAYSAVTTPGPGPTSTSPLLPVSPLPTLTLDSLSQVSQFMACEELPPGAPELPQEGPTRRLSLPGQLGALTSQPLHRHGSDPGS

SMILES | hERG current change (%, negative = inhibition) at 10uM
C=CCSc1nc2c(c(=O)[nH]1)C(C(C)C)C(C#N)=C(N)O2 (centres unmarked) | 3.05%
CCCCN(C(=O)C1CCC1)c1c(N)n(CC(C)C)c(=O)[nH]c1=O | 1.74%
Cc1cccc(N2CCN(C3=NC(=O)C(Cc4ccccc4)S3)CC2)c1 (centres unmarked) | -30.7%
CC(C)(/C=N/O)/[N+]([O-])=C/c1ccccc1 | 20.1%
COC(=O)c1sccc1NC(=O)c1ccccc1F | 15.3%
CC(NC(=O)c1ccc(OC2CCN(Cc3ccccn3)CC2)cc1)c1ccccc1 (centres unmarked) | -20.3%
CCn1nc(C)c(CNC(=O)CC2C(=O)NCCN2Cc2ccc(C)o2)c1C (centres unmarked) | -68.4%
COc1ccccc1N1CCN(C(=O)COc2cc(C)ccc2C)CC1 | -18.3%
CCc1ccc(NC(=S)N(CCN2CCCCC2)Cc2ccco2)cc1 | -75.4%
Cc1ccnc(NC2CCCCC2)c1 | 20.4%
N#Cc1ccccc1Sc1ccccc1C(=O)Nc1ccccc1 | 0.339%
Cc1ccc(OCc2nc(-c3ccccn3)no2)c(Br)c1 | -22.5%
CC(=O)c1cccc(NC(=O)CCOc2ccccc2)c1 | 6.88%
CCOC(=O)c1cccc(NC(=O)CSc2nnc(-c3cccnc3)n2CC)c1 | -37.5%
C=CCn1c(SCC(=O)Nc2cccnc2Cl)nnc1-c1ccccc1F | -15.5%
CCOCCCn1c(=NC(=O)c2cccnc2)c(C(=O)OCC)cc2c(=O)n3ccccc3nc21 | -70.1%
CCCCOc1ccc(/C=N/NC(=S)Nc2cccc(C)c2C)cc1 | -15.8%
C=C(C)C1CC=C(C)/C(=N/NC(=O)COc2cccc3ccccc23)C1 (centres unmarked) | 10.9%
C=CCn1c(SCn2nnc3ccccc3c2=O)nc2scc(-c3cccs3)c2c1=O | -5.21%
Cc1ccc(-n2c(C)c(C)c3c(NCCO)ncnc32)cc1 | 6.27%
Cc1ccc(O)c(Nc2nc(-c3ccccc3)nc3ccccc23)c1 | 14.9%
Cc1ccc(C)c(N(CC(=O)NN=C2CCCCCCC2)S(C)(=O)=O)c1 | -5.63%

SMILES | hERG current change (%, negative = inhibition) at 10uM
CC1(C)CC(=O)C(C(=O)c2ccccc2)C(=O)C1Cl (centres unmarked) | 3.06%
CC(=O)c1ccc2c3c(cccc13)CC2 | 2.96%
COc1ccc(/C=N/NC(=O)c2cccnc2)cc1O | 11.1%
COc1ccc2c(c1)[nH]c1c(Cl)ncnc12 | 3.14%
COC(=O)c1ccccc1NC(=O)CSc1nnc(-c2cccnc2)o1 | -6.93%
NC(=O)C1(NC(=O)[C@@H]2CC3(CC(c4cccc(NC(=O)[C@@H]5CCC(=O)N5)c4)=NO3)CN2C(=O)c2ccccc2)CC1 (some centres unmarked) | 1.96%
O=C(COC(=O)c1ccc(S(=O)(=O)N2CCCC2)cc1)Nc1ccc(F)cc1F | 9.22%
C=CCn1c(=O)c2ccccc2n2c(SCC(=O)Nc3sc(C)c(CC)c3C(=O)OCC)nnc12 | 6.96%
CCOC(=O)c1nn(C23CC4CC(CC(C4)C2)C3)c2c1C(=O)N(c1ccc(C)cc1)C2=O | 20.3%
Br.CCN(CC)CCn1c(=N)n(CCOc2ccccc2)c2ccccc21 | -53.6%
CCN(CC)CCN(C(=O)c1ccc(C(=O)c2ccccc2)cc1)c1nc2cc3c(cc2s1)OCO3.Cl | -43.8%
CC(=O)c1ccc2noc(-c3cccc(F)c3)c2c1 | 2.79%
O=C(CCS(=O)(=O)c1ccc(F)cc1)Nc1nc(-c2ccccn2)cs1 | -12.6%
CC(=O)N1CCN(CC(=O)Nc2ccc([N+](=O)[O-])cc2Br)CC1 | -75.3%
Cc1ccc2nc3c(cc(C#N)c(=O)n3-c3nccs3)c(=O)n2c1 | 2.51%
O=[N+]([O-])c1ccccc1/C=N\N1CCN(Cc2ccccc2Cl)CC1 | 9.77%
CCCN(CC1CC1)C(=S)NC(=O)c1ccccc1Br | -4.58%
COc1cccc(C(=O)Nc2cccc(NC(=O)c3ccccc3Cl)c2)c1 | -52%
CCn1cc(CN2CCC(Oc3ccc(C(=O)N4CCCCC4)cc3)CC2)cn1 | -5.09%
Cc1ccc(C(=O)Nc2cccc(O)c2)cc1S(=O)(=O)N1CCCCCC1 | 11.2%
CCN1CCN(c2oc(COc3ccc(-c4ccccc4)cc3)nc2C#N)CC1 | -55.8%
O=c1[nH]cc(S(=O)(=O)N2CCOCC2)c(=O)[nH]1 | -7.17%

SMILES | hERG current change (%, negative = inhibition) at 10uM
O=C(CCC(=O)c1cccs1)NCc1cccc(C(F)(F)F)c1 | -7.88%
O=C(CSc1ncccn1)Nc1ccc(S(=O)(=O)N2CCCCC2)cc1 | -12.9%
O=c1cc(O)c(-c2cccc(C(F)(F)F)c2)c(Cl)[nH]1 | 22.5%
OC(CN1CCC(Cc2ccccc2)CC1)c1ccccc1 (centres unmarked) | -52.9%
CC(=O)N1CCC2(CC1)C/C(=N\NC(=S)Nc1ccc(C)cc1)c1cc(O)ccc1O2 | -70.8%
COc1ccccc1NC(=O)CSc1c2c(nc3ccccc13)CCC2 | -26.3%
Cc1ccc(C(=O)NCCc2nnc3ccc(SCC(=O)Nc4ccccc4F)nn23)cc1 | -12.7%
COc1ccc2[nH]cc(C(=O)C(=O)N3CCCCC3)c2c1 | 5.35%
CCS(=O)(=O)N1CCN(Cc2ccncc2)CC1.O=C(O)C(=O)O | 13.2%
COc1ccc(F)cc1C(=O)C1CCCN(C(=O)c2ccc(C(C)=O)s2)C1 (centres unmarked) | -4.71%
CN1CCN(C(=O)CCN2C(=O)/C(=C/c3ccccc3Cl)SC2=S)CC1 | 9.65%
COc1ccc(Cl)cc1NC(=O)C1(c2cccs2)CCOCC1 | -17.8%
O=C(c1cc2nc(-c3ccc(F)cc3)cc(C(F)(F)F)n2n1)N1CCCCC1c1cccnc1 (centres unmarked) | -80.2%
Cc1ccc(SCC(=O)Nc2ccc(N3CCN(C)CC3)c(F)c2)c(C)c1 | -72%
Clc1ccc(-c2cc(C3CCNCC3)[nH]n2)cc1 | -3.21%
CC(=O)N1CCN(c2ccc(NC(=O)c3cccc(C)c3)cc2)CC1 | 18.5%
O=S(=O)(Nc1ccc(Cc2ccncc2)cc1)c1ccc(Cl)c(Cl)c1 | -53.4%
CCn1c(=O)c(C(=O)NNS(=O)(=O)c2ccc(NC(=O)OC)cc2)c(O)c2ccccc21 | -56.3%
CC(C)CN=CC1=C(O)c2ccccc2C1=O | -71.4%
CC(C)CNC(=O)COC(=O)CCC(=O)c1ccc(F)cc1 | 6.45%
Cc1ccc(CNC(=O)c2cc(-c3ccccc3)nn2CC2CC(c3cccc([N+](=O)[O-])c3)=NO2)cc1 (centres unmarked) | -8.09%
O=C(O)COc1ccccc1/C=N/NC(=O)CSc1nc2ccccc2s1 | 9.71%

SMILES | hERG current change (%, negative = inhibition) at 10uM
C=CCn1c(SCn2nnc3ccccc3c2=O)nnc1-c1ccc(F)cc1 | -28.9%
CCN(CC)C(C(=O)Nc1ccc(C(C)C)cc1)c1ccc2c(c1)OCO2 (centres unmarked) | -9.99%
CCOc1ccc(Br)cc1S(=O)(=O)Nc1cccc(S(=O)(=O)N(CC)CC)c1 | -4.53%
COc1cc(CC(=O)NNC(=O)c2cc(C)oc2C)cc(OC)c1OC | 24.1%
CCOC(=O)c1ccc(N=Nc2c(C)c(C#N)c(O)[nH]c2=O)cc1 | 1.91%
COc1ccc(S(=O)(=O)Cc2ccc(C(=O)N3CCN(Cc4ccccc4)CC3)o2)cc1 | -33.1%
CCCCCCNS(=O)(=O)c1ccc(Cl)s1 | -12.9%
O=C(CSc1ccc(Cl)cc1)Nc1ccccc1N1CCN(C(=O)c2ccc(Cl)cc2)CC1 | -10.7%
COc1ccc(CCNC(=O)c2cc3c(=O)n4ccccc4nc3n(CC3CCCO3)c2=N)cc1OC (centres unmarked) | -78.4%
NC(=O)C1(N2CCCCC2)CCN(CC(=O)Nc2ccccc2-c2ccccc2)CC1 | 14.6%
O=C(Nc1ccccc1Cl)C1CCN(S(=O)(=O)c2cccc3nonc23)CC1 | 16%
CCOc1cc(-c2ccc(N)c(OCC)c2)ccc1N | -10.2%
CC(=O)N(CCc1cccc(C)c1)Cc1cc2ccc(C)cc2[nH]c1=O | -19.7%
CCOc1ccc(S(=O)(=O)N2CCN(CN3C(=O)CC4(CCCC4)C3=O)CC2)cc1 | -8.79%
O=C(CSc1nnc(CN2CCOCC2)n1-c1ccc(Cl)cc1)Nc1ccc2c(c1)OCO2 | -9.87%
CN(CC(=O)Nc1ccccc1Cl)C(=O)COC(=O)c1ccc(C(F)(F)F)cc1 | -9.53%
O=C(COc1ccc(F)cc1)N(Cc1cccs1)C1CCS(=O)(=O)C1 (centres unmarked) | -33.4%
CC(C)CN(CCCNC(=O)CN1C(=O)COc2ccc(S(=O)(=O)N3CCOCC3)cc21)CC(C)C | 6.18%
CN(CC1CCCN(CCc2ccc(Cl)cc2)C1)C(=O)CC(F)(F)F (centres unmarked) | -60.5%
O=[N+]([O-])c1cc2c(cc1[N+](=O)[O-])OCCOCCOCCOCCO2 | -59.3%
